We go through one sequence from PMC7862700, “An all-to-all approach to the identification of sequence-specific readers for epigenetic DNA modifications on cytosine”.

Holding throughout (assay): DAPPL (digital affinity profiling via proximity ligation, sequencing); 10 mM Tris-HCl pH 7.5, 50 mM NaCl, 1 mM DTT, 4% glycerol, room temperature, 30 min; GST-TFs on glutathione beads, 16-mer random dsDNA library, 0.1% formaldehyde crosslink after washing; high values mean tight binding
One experiment concerns the target T1, FEV (Homo sapiens, UniProt Q99581 1-238).
T1 sequence: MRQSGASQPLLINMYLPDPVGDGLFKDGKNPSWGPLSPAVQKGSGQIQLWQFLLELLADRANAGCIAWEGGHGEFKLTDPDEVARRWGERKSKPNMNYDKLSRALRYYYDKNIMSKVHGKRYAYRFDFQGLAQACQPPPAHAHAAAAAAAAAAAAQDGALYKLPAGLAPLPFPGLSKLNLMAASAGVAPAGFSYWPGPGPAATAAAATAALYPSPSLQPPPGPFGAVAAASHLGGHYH
The conditions noted are these: protein: recombinant; tags: N-terminal GST; dsDNA, one strand shown. The procedure, abridged: (§1)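 Binding signal is given per hexamer as its read frequency for a factor divided by its frequency in the tag-only sample. GST-fused human transcription factors were expressed in yeast, captured on glutathione beads, barcoded with DNA and pooled with that sample, then incubated with 200 nmole of a 16-mer random double-stranded DNA library in Tris/NaCl/DTT/glycerol buffer for 30 min at room temperature. The pools were then washed, crosslinked, proximity-ligated, amplified by PCR and sequenced on an Illumina NextSeq500.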

Another experiment has as its target ETV5 (Homo sapiens, UniProt P41161 1-510). The conditions noted are these: protein: recombinant; tags: N-terminal GST; dsDNA, one strand shown. The method in brief:
as §1

The target in the next experiment is HSF1 (Homo sapiens, UniProt Q00613 1-529). The conditions noted are these: protein: recombinant; tags: N-terminal GST; chain copies: 3; dsDNA, one strand shown. The method in brief: as §1
Sequence of HSF1 (Q00613 whole entry): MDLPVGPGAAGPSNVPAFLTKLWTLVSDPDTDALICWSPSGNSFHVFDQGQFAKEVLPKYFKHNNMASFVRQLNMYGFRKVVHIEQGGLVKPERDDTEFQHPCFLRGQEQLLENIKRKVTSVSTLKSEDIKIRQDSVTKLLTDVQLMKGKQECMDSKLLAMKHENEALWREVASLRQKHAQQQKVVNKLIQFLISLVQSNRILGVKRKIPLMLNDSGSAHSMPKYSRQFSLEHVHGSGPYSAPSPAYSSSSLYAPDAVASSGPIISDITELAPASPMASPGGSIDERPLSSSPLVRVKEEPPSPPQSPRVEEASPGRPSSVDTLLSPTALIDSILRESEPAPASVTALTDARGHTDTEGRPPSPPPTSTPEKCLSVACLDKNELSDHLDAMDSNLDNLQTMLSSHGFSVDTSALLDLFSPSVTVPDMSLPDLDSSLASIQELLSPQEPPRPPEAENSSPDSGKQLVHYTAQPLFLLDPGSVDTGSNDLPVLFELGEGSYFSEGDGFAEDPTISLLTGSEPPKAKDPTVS
For the next experiment, the target named is T2, SPIC (Homo sapiens, UniProt Q8N5J4 1-248).
T2 sequence: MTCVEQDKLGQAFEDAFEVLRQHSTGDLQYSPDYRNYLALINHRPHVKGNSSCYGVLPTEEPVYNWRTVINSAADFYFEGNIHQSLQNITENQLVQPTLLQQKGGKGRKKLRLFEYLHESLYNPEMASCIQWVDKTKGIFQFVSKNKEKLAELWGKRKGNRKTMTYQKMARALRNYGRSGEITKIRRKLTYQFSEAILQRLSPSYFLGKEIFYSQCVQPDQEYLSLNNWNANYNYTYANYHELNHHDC
The conditions noted are these: protein: recombinant; tags: N-terminal GST; dsDNA, one strand shown. The method in brief:
as §1

A further experiment addresses ELF4 (Homo sapiens, UniProt Q99607 1-663). The conditions noted are these: protein: recombinant; tags: N-terminal GST; dsDNA, one strand shown. The method in brief: as §1
Another experiment concerns the target T3, ELK4 (Homo sapiens, UniProt P28324-2 1-405).
T3 sequence: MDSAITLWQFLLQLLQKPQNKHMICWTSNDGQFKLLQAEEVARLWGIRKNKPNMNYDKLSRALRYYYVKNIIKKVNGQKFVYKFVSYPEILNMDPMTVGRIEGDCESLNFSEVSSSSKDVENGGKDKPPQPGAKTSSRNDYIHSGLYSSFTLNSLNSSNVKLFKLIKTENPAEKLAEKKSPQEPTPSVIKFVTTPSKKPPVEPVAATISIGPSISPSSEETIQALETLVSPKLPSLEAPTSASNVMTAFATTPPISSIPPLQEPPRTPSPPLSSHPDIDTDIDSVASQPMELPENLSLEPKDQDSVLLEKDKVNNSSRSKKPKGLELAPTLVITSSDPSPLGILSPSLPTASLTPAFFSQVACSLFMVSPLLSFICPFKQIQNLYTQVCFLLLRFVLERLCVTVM
The note with it: protein: recombinant; tags: N-terminal GST; dsDNA, one strand shown. The procedure, abridged: as §1

A further experiment has as its target T4, ETV2 (Homo sapiens, UniProt O00321 1-342).
T4 sequence: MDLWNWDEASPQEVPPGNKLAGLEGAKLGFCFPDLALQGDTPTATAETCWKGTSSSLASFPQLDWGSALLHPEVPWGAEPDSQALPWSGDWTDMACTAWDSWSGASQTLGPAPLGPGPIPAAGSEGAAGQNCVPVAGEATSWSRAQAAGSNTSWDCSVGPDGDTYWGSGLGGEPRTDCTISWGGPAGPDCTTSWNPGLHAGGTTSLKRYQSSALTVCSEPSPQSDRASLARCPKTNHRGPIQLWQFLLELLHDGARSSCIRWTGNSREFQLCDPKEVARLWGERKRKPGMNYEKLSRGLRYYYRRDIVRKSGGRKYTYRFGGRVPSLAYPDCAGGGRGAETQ
The note with it: protein: recombinant; tags: N-terminal GST; dsDNA, one strand shown. The procedure, abridged: as §1

The target in the next experiment is T5, ELF3 (Homo sapiens, UniProt P78545 1-371).
T5 sequence: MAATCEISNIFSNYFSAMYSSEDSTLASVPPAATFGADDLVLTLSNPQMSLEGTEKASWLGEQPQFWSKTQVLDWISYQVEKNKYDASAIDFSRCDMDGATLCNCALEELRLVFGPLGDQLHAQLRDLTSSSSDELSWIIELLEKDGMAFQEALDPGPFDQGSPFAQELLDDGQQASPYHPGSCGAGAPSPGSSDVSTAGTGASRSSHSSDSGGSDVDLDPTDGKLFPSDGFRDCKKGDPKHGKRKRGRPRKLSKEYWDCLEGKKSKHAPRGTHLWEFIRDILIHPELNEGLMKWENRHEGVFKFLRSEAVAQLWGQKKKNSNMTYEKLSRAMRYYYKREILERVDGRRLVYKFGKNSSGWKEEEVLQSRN
The note with it: protein: recombinant; tags: N-terminal GST; dsDNA, one strand shown. The procedure, abridged:
as §1

A further experiment has as its target CRX (Homo sapiens, UniProt O43186 1-299). The conditions noted are these: protein: recombinant; tags: N-terminal GST; dsDNA, one strand shown. The procedure, abridged: as §1
A further experiment addresses ETV1 (Homo sapiens, UniProt P50549 1-477). The conditions noted are these: protein: recombinant; tags: N-terminal GST; dsDNA, one strand shown. The procedure, abridged:
as §1

For another experiment, the target named is T6, ERF (Homo sapiens, UniProt P50548 1-548).
T6 sequence: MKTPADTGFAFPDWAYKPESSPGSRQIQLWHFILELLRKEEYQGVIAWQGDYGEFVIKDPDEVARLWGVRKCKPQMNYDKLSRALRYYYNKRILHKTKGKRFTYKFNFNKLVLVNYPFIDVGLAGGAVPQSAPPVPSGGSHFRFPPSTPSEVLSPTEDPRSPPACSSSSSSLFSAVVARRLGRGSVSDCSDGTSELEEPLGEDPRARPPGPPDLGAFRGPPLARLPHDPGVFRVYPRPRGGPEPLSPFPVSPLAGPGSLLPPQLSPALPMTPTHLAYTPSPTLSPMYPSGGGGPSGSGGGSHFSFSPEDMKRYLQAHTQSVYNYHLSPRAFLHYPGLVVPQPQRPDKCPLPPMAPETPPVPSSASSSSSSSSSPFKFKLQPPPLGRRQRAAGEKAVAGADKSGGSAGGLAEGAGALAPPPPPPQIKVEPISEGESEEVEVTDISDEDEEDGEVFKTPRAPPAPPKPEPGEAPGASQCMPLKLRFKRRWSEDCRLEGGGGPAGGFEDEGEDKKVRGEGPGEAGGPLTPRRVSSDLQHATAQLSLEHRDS
The conditions noted are these: protein: recombinant; tags: N-terminal GST; dsDNA, one strand shown. The method in brief:
as §1

Another experiment addresses T7, ETV3L (Homo sapiens, UniProt Q6ZN32 1-361).
T7 sequence: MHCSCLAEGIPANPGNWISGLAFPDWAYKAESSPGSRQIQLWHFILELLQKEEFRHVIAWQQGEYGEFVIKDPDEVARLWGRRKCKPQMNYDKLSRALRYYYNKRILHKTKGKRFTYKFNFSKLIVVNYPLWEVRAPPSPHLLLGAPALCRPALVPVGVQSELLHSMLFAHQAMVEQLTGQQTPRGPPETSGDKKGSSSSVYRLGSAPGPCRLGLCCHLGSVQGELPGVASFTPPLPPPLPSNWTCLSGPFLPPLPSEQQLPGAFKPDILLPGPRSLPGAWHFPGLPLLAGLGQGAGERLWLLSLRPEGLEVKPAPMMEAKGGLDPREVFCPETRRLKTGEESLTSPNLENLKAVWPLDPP
The note with it: protein: recombinant; tags: N-terminal GST; dsDNA, one strand shown. The method in brief: as §1

Another experiment deals with T8, ETS2 (Homo sapiens, UniProt P15036 1-469).
T8 sequence: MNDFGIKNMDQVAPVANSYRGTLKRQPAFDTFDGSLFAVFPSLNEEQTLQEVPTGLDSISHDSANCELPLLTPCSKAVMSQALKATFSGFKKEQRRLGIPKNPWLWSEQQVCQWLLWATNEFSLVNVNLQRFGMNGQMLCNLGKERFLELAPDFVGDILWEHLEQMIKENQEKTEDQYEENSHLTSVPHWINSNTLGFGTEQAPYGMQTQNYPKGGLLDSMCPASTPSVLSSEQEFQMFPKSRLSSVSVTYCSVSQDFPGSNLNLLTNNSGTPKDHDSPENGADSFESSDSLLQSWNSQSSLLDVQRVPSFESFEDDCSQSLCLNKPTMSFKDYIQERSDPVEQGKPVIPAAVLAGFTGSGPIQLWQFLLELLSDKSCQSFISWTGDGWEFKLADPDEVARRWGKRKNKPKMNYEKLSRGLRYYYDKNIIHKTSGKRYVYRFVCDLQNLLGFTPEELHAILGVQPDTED
The note with it: protein: recombinant; tags: N-terminal GST; dsDNA, one strand shown. The method in brief: as §1

For the next experiment, the target named is T9, SPDEF (Homo sapiens, UniProt O95238 1-335).
T9 sequence: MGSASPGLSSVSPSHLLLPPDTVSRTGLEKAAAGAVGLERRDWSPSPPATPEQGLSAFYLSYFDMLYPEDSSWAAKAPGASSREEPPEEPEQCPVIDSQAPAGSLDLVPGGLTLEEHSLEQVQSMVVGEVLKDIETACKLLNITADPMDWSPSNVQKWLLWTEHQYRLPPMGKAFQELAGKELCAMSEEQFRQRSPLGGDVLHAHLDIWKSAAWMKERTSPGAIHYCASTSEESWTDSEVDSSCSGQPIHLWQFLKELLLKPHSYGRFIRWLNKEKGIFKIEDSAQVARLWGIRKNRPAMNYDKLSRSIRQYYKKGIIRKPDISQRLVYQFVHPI
The conditions noted are these: protein: recombinant; tags: N-terminal GST; dsDNA, one strand shown. The procedure, abridged: as §1

The next experiment has as its target T10, ETV7 (Homo sapiens, UniProt Q9Y603 1-341).
T10 sequence: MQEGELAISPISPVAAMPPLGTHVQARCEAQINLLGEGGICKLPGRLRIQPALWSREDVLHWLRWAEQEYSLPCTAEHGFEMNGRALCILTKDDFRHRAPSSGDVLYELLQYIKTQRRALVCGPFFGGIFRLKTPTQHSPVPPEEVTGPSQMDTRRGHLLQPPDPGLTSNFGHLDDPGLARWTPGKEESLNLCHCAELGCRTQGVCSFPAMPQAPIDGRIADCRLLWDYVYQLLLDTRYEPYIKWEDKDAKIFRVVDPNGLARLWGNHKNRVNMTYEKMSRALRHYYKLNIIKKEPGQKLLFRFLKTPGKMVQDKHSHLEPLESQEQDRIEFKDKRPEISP
The note with it: protein: recombinant; tags: N-terminal GST; dsDNA, one strand shown. The procedure, abridged:
as §1

Another experiment deals with T11, ELF5 (Homo sapiens, UniProt Q9UKW6-2 1-255).
T11 sequence: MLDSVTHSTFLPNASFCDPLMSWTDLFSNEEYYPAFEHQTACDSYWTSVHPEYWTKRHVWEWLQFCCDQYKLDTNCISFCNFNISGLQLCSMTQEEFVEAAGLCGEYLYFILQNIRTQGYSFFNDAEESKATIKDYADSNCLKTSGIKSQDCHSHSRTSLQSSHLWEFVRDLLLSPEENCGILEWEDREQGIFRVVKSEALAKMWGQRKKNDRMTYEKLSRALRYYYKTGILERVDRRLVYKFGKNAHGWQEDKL
The conditions noted are these: protein: recombinant; tags: N-terminal GST; dsDNA, one strand shown. The procedure, abridged: as §1

The target in the next experiment is T12, ETV3 (Homo sapiens, UniProt P41162-2 1-143).
T12 sequence: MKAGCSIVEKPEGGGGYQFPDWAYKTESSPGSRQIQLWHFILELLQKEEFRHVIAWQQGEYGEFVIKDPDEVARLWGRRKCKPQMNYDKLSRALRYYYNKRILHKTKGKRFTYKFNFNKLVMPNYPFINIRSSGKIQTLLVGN
The note with it: protein: recombinant; tags: N-terminal GST; dsDNA, one strand shown. The method in brief: as §1

A further experiment addresses ETV6 (Homo sapiens, UniProt P41212 1-452). The note with it: protein: recombinant; tags: N-terminal GST; dsDNA, one strand shown. The procedure, abridged:
as §1

Sequence of CRX (O43186 whole entry): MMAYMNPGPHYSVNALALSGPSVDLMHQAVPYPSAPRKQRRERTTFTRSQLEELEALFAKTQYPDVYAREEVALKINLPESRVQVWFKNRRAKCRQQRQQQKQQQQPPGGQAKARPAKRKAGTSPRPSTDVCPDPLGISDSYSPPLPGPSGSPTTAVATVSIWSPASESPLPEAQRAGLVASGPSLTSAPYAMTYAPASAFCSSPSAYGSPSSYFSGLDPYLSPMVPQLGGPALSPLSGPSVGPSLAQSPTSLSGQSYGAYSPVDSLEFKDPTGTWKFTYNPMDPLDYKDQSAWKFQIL
Sequence of ETV5 (P41161 whole entry): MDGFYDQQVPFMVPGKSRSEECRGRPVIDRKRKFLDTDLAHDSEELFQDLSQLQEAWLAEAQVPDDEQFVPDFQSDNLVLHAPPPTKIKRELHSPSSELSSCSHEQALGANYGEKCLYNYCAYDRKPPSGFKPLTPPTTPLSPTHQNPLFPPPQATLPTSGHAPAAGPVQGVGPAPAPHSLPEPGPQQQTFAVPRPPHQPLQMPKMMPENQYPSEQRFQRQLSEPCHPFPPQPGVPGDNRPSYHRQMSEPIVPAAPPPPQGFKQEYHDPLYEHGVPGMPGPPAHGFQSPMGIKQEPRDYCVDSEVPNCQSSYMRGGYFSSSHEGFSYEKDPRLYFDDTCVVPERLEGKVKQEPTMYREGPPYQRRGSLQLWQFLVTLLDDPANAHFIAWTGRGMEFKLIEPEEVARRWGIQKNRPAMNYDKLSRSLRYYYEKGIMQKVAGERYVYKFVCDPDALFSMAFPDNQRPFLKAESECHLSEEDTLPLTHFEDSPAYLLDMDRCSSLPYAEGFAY
Sequence of ETV1 (P50549 whole entry): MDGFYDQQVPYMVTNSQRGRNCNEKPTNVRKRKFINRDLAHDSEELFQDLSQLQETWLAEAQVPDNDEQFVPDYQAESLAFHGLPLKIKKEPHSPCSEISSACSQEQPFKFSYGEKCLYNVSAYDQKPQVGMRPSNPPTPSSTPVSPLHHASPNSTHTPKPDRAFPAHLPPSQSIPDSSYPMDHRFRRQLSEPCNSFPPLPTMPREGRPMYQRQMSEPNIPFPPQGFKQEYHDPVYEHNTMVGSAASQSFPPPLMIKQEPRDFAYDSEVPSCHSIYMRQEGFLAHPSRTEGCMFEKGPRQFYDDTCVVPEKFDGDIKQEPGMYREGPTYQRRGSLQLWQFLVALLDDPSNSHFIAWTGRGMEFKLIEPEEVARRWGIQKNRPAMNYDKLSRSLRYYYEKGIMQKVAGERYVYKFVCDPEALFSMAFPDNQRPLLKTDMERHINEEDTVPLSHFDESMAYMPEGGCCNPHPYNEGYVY
Sequence of ELF4 (Q99607 whole entry): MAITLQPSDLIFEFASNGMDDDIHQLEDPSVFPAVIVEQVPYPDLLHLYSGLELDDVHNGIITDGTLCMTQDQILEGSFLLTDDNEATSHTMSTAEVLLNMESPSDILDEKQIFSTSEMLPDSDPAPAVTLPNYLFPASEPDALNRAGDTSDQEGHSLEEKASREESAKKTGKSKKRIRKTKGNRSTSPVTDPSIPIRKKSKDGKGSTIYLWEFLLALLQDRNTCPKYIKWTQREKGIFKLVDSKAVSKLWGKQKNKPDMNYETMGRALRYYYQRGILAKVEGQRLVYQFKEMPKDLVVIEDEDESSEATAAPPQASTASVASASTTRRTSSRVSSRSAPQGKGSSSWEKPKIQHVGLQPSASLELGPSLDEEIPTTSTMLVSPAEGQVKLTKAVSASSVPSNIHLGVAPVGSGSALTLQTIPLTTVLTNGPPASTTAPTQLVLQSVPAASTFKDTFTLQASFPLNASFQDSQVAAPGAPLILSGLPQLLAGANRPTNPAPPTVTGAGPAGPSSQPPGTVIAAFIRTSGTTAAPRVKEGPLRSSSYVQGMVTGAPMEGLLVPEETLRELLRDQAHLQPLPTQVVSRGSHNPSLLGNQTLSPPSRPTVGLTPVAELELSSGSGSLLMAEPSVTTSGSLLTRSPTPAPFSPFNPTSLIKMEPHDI
Sequence of ETV6 (P41212 whole entry): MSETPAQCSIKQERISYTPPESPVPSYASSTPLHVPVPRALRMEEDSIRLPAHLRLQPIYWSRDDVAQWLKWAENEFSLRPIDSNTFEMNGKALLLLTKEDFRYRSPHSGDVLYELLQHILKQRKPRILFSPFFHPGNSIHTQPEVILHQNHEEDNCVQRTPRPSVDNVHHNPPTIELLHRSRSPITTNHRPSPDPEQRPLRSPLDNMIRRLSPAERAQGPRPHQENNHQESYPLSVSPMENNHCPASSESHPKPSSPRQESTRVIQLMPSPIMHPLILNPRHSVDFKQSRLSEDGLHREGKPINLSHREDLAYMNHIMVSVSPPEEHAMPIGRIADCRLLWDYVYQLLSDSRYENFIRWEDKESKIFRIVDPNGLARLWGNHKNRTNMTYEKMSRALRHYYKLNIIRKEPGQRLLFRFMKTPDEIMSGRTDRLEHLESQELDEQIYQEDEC

In the case of TTACAG, the binding signal was 1.14 fold enrichment (6-mer frequency, TF over GST control) with FEV; 1.2 fold enrichment (6-mer frequency, TF over GST control) with ETV5; 1.44 fold enrichment (6-mer frequency, TF over GST control) with HSF1; 1.3 fold enrichment (6-mer frequency, TF over GST control) with SPIC; 1.26 fold enrichment (6-mer frequency, TF over GST control) with ELF4; 1.37 fold enrichment (6-mer frequency, TF over GST control) with ELK4. Moreover, the binding signal was 1.14 fold enrichment (6-mer frequency, TF over GST control) with ETV2; 1.38 fold enrichment (6-mer frequency, TF over GST control) in the experiment with ELF3; 1.85 fold enrichment (6-mer frequency, TF over GST control) in the experiment with CRX; 1.2 fold enrichment (6-mer frequency, TF over GST control) with ETV1; 1.32 fold enrichment (6-mer frequency, TF over GST control) with ERF; 1.22 fold enrichment (6-mer frequency, TF over GST control) with ETV3L. The binding signal in the experiment with ETS2 is 1.21 fold enrichment (6-mer frequency, TF over GST control); with SPDEF it was 1.18 fold enrichment (6-mer frequency, TF over GST control); with ETV7, 1.22 fold enrichment (6-mer frequency, TF over GST control); with ELF5, 1.16 fold enrichment (6-mer frequency, TF over GST control); in the experiment with ETV3 it was 1.16 fold enrichment (6-mer frequency, TF over GST control); with ETV6, 1.19 fold enrichment (6-mer frequency, TF over GST control).
